# KB-3-1 cytotox – KB-3-1 parental cell cytotoxicity; KB-3-1 viability, CellTiter-Glo ATP luminescence, 72 h; Potency, µM (titrated, usually from 46.1 µM), actives largely listed as cytotoxic; 400,000 tested, 1.4% active; note: nearly all actives have a fitted effect of over 60% in size
#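 Cytotoxicity in the drug-sensitive parental line KB-3-1 was scored as loss of CellTiter-Glo luminescence following 72 h incubation with compound. Values come from curve fitting of normalized concentration-response data.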
# KB-V1 cytotox – kills drug-selected multidrug resistant KB-V1 cells | KB-V1 MDR cells viability, CellTiter-Glo, 72 h | Potency, µM (titrated, usually from 46.1 µM), actives largely listed as cytotoxic | 400,000 tested, 3.4% active; note: nearly all actives have a fitted effect of over 60% in size
#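 KB-V1, DMEM (no phenol red) + 10% FBS; cpd pin-transferred, titration series; 72 h, 37 degrees C; CellTiter-Glo, luminescence. Data normalized, curve-fit.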
# HT1080NT lethal – kills 2HG-producing HT-1080-NT fibrosarcoma cells; 360,000 tested, 1.6% active; AID 686970; HT-1080-NT fibrosarcoma viability, CellTiter-Glo ATP luminescence, 48 h; Potency, µM (top dose mostly 46.1 µM), without a hit: top-dose activity, negative = less viability, hits mostly cytotoxic;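 note: NT is the 2HG producing partner of a matched IDH1 knockdown line; 0% = DMSO-treated cells and -100% = media-only wells without cells; nearly all actives have a fitted effect of over 55% in size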
#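 Toxicity toward the 2HG-producing NT line was scored as %Activity, normalised to DMSO and no-cell wells, from CellTiter-Glo luminescence after 48 hours' treatment.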
# DT40 TDP1 CPT – growth inhibition of DT40 Tdp1-/-;hTDP1 cells with camptothecin (screen for TDP1 inhibitors) | chicken DT40 Tdp1-/-;hTDP1 cells + 20 nM CPT, ATP luminescence, 48 h | Potency, µM (series often up to 46.2 µM), inactives show top-dose activity change, negative = growth inhibition, actives largely listed as inhibitors | 420,000 tested, 12% active; note: nearly all actives have a fitted effect of over 55% in size
#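 Cell growth measured by CellTiter-Glo luminescence after a minimum 48 h, 37 C compound exposure with 20 nM CPT in Tdp1-knockout DT40 cells stably expressing hTDP1, seeded 400/well; qHTS titration format.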
# HT1080 IDH1KD tx – toxicity to HT-1080 IDH1 knockdown cells (counter line) | Potency, µM (titrated, usually from 46.1 µM), inactives show top-dose activity, negative = toxicity, usual class: cytotoxic | AID 686971 | 360,000 tested, 2% active | HT-1080 IDH1 knockdown viability, ATP luminescence, 48 h;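 note: 0% = DMSO wells and -100% = cell-free medium wells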
#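 After a 2 h attachment period, IDH1KD HT-1080 cells took pin-transferred compound for 48 h at 37 °C; ATP-based luminescence after 10 min room-temperature reagent incubation reported viability.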
# TDP1 cell noCPT – qHTS for Inhibitors of human tyrosyl-DNA phosphodiesterase 1 (TDP1): qHTS in cells in absence of CPT. DT40 Tdp1-/- hTDP1 cells, no CPT, ATP luminescence, 48 h. Potency, µM (doses to about 46.2 µM), without a hit: top-dose activity change, negative = growth inhibition, usual class: inhibitors. 420,000 tested, 15% active. AID 686978, 2013; note: nearly all actives have a fitted effect of over 55% in size
#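 Stably hTDP1-transfected Tdp1-null chicken DT40 cells were treated with library compounds minus camptothecin and grown for at least 48 hr at 37 °C, after which cellular ATP was quantified by luminescence.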
# * marks the source's active call; other numbers are inactive results; i = inactive; u = inconclusive; x = no result given; [ ] = another dose, or the depositor's remark. Hits are enriched below; roughly 19% of the tested compounds scored in any of these assays. Calls come from the whole dose curve; as a rule, active = well fitted curve in the direction sought with a large enough effect; inconclusive = small, poorly fitted or top-dose-only effect, or another doubt; inactive = no such curve, though single readings can be large; an effect the other way counts as inactive or inconclusive. Unless noted, % is set by controls: 0 for no effect and ±100 for the full control effect; potency is the fitted concentration of half-maximal effect.
SMILES,KB-3-1 cytotox,KB-V1 cytotox,HT1080NT lethal,DT40 TDP1 CPT,HT1080 IDH1KD tx,TDP1 cell noCPT
COc1ccc(NC(=O)c2ccco2)cc1NC(=O)c1cccs1,i,8.2µM*,2.7%,-1.8%,3.5%,-16.9%
Cc1ccc2nc(-c3cccc(Cl)c3)c(Cc3cccc(F)c3)n2c1,i,u,16.9%,u,3.8%,u
Cc1ccc(S(=O)(=O)N(CCC#N)C2CCCCC2)c2nsnc12,i,u,4.5%,16.4µM*,-1.6%,18.4µM*
O=C(NNC(=S)Nc1ccc(F)cc1)C1[C@H]2CCCC[C@@H]12 (some centres undefined),i,i,-6.4%,10.6%,-2.8%,-0.1%
CC(=O)c1ccc(NC(=O)c2ccc3c(=O)n4c(nc3c2)CCCCC4)cc1,i,u,-11.0%,u,-1.2%,u
COc1cccc(-c2nnc(SCC(=O)Nc3cc(C)on3)o2)c1,i,i,-6.6%,16.4µM*,-20.4%,u
FC(F)(F)c1cccc(N2CCN(C(=S)NC3CCCC3)CC2)c1,u,u,u,u,u,16.4µM*
COc1ccccc1CC(=O)Nc1ccc(Cl)cc1C(=O)O,u,i,-3.9%,20.7%,-14.0%,-11.0%
Cc1ccc(Cl)cc1N1CCN(C(=O)COc2cc(=O)n(C)c3ccccc23)CC1,i,i,x,u,x,23.1µM*
COc1ccccc1N1CCN(C(=O)COc2cc(C)ccc2C)CC1,i,i,-2.6%,u,-5.9%,16.4µM*
CCOC(=O)c1ccc(NC(=O)c2ccccc2)cc1,i,i,-1.0%,-14.2%,-2.5%,-14.9%
CCN(CC(=O)Nc1ccc(NC(C)=O)cc1)C(=O)c1ccc(=O)[nH]c1,i,u,20.2%,-4.6%,7.8%,21.8%
CCOC(=O)N1CCN(c2nc3ccc(C(=O)c4ccccc4)cc3n3cnnc23)CC1,i,i,-5.1%,u,-2.3%,u
CC(C)C[C@H]1CN=C(Nc2ccccc2)N1CCCC1CCCCC1,i,i,-19.0%,u,-23.4%,18.4µM*
Clc1ccc(OCCN2CCCCC2)cc1Cl,i,i,-2.0%,-21.4%,-0.5%,u
CS(=O)(=O)Nc1cccc(-c2nc(N3CCOCC3)c3ccccc3n2)c1,x,x,x,-12.4%,x,-20.1%
[N-]=[N+]=NC1CC(CO)OC1n1ccc(=O)[nH]c1=O (centres undefined),i,i,-0.3%,16.3%,5.1%,-5.4%
CCOC(=O)c1[nH]c(C)c(C(=O)Nc2ccc(C)cc2C)c1C,2.59µM*,3.66µM*,u,2.31µM*,11.6µM*,1.3µM*
O=C(CCC(=O)Nc1ccc(F)cc1)N/N=C/c1cccnc1,i,i,7.1%,-3.0%,3.9%,0.4%
CCOC(=O)N1CCN(CC(=O)Nc2ccc(Oc3ccccc3)cc2)CC1,i,i,10.5%,u,3.4%,u
COc1ccc(CC2(CO)CCN(Cc3ccc(OC(F)(F)F)cc3)CC2)cc1,u,i,u,u,-21.5%,18.4µM*
O=C(NNC(=O)C1C2C=CC(C2)C1C(=O)O)c1cc(Cl)ccc1O (centres undefined),i,i,-4.6%,-5.5%,-0.8%,-0.9%
COc1ccccc1OCC(=O)Nc1ccc(S(=O)(=O)N2CCCC2)cc1,i,i,10.9%,u,5.6%,u
COc1ccc(C(CNC(=O)c2ccc(OCc3c(C)noc3C)cc2)N2CCCC2)cc1 (centres undefined),u,1.46µM*,1.8%,7.6%,1.8%,17.5%
CCC(C(=O)Nc1cccc(S(=O)(=O)N(C)c2ccccc2)c1)c1ccccc1 (centres undefined),x,x,-13.0%,18.4µM*,u,18.4µM*
SMILES,KB-3-1 cytotox,KB-V1 cytotox,HT1080NT lethal,DT40 TDP1 CPT,HT1080 IDH1KD tx,TDP1 cell noCPT
C/C(=N\NC(=O)CCC(=O)Nc1ccc(C)c(C)c1)C1CC1,i,i,9.7%,11.7%,4.7%,14.1%
CC(=NO)C1CCC2C3CCC4=CC(=NO)CCC4(C)C3C(O)CC12C (centres undefined),u,20.6µM*,-4.1%,13µM*,-8.7%,16.4µM*
Oc1ccc(/C=N/Nc2cc(N3CCCC3)nc(N3CCCC3)n2)cc1,i,i,u,u,4.3%[9.24 µM],u
O=[N+]([O-])c1ccc(N2CCOCC2)cc1NCCCO,u,u,0.3%,-28.2%,-0.3%,u
Cc1ccccc1OCC(O)CNC1CCCC1 (centres undefined),i,i,-8.1%,-0.8%,-0.9%,-5.9%
CC(=NNC(=O)c1ccc(NS(=O)(=O)c2cccs2)cc1)c1ccc(OCC(N)=O)cc1,i,u,9.4%,-2.5%,5.4%,-0.6%
CCc1ccc(C2=C(C)C(N3CCC(C(=O)Nc4ccc(F)cc4)CC3)=NS2(=O)=O)cc1,i,i,x,u,x,u
O=C(CCNS(=O)(=O)c1ccc(OC(F)(F)F)cc1)NCCc1c[nH]c2ccccc12,x,x,-22.0%,14.6µM*,-14.4%,23.1µM*
CC(C)c1ccc(NC(=O)COc2ccc(S(=O)(=O)N3CCOCC3)cc2)cc1,i,i,-20.3%,-17.3%,-25.4%,-26.8%
CCOc1cc(C)c(C(C)C)cc1S(=O)(=O)n1cnc(C)c1,u,u,u,u,11.6µM*,u
COC(=O)[C@@]1(Cc2ccc(F)cc2)[C@H]2c3cc(C(=O)N(C)C)n(CCc4ccc(OC)c(Br)c4)c3C[C@H]2CN1C(=O)c1ccccc1,i,i,-6.5%,10.3µM*,-3.8%,9.2µM*
C=Cn1ccnc1P(=S)(c1ccc2c(c1)c1ccccc1n2CC)c1nccn1C=C,u,u,u,29.1µM*,-22.8%[9.24 µM],u
O=C(CCn1c(=O)c2sccc2n(CC(=O)Nc2ccccc2)c1=O)NCc1ccccc1Cl,i,i,x,u,x,u
Oc1ccc(/C=N/Nc2nc(-c3ccc(Cl)cc3)cc(C(F)(F)F)n2)cc1,u,u,u,u,16.4µM*,u
O=C(c1ccco1)N1CCN(c2ccc(Cl)cc2)CC1,i,i,-0.9%,-20.7%,-6.2%,-23.0%
Cc1ccc(NC(=O)COC(=O)CNC(=O)c2cccs2)cc1S(=O)(=O)N1CCOCC1,i,u,5.7%,10.5%,4.0%,15.1%
N#CCc1ccc(C(=O)c2ccccc2F)s1,i,u,10.9%,-13.0%,8.1%,-31.1%
O=C1NC[C@H](CCCCN2C[C@H](Cc3ccc(O)cc3)N(CC3CCCCC3)C(=O)C2=O)N(Cc2ccccc2)C1=O,i,i,17.9%,-1.1%,24.7%,-20.9%
